Most compounds without a hit are left out; they make up all but 0.65% or so of the library.
TcdB GH inh – inhibitors of Clostridioides difficile toxin B glycohydrolase | 350,000 tested, 0.24% active | AID 652162 | TcdB glycohydrolase enzymatic assay, plate reader | inhibition, % at 9.99 µM; in the data active = inhibition above about 10%
BH1578 lux ind – induces V. cholerae light production without autoinducers; V. cholerae BH1578 lux reporter, luminescence, 6 h; activation, % at 18.7 µM; 350,000 tested, 0.16% active; AID 588436; in the data active = activation mostly above about 9.7%, no sharp cut-off
PrP 5UTR inh – suppresses PrP 5' UTR mRNA reporter expression; cell-based PrP 5' UTR mRNA reporter, plate reader; inhibition, % (test concentration not listed); 340,000 tested, 0.35% active; AID 488862; in the data active = inhibition above about 52%; also: 0 = median of the neutral control wells
Y pestis TopoI – blocks Yersinia pestis topoisomerase I activity | Y. pestis Topo-I cleavage product accumulation, plate reader | activity, % at 10 µM | 360,000 tested, 0.064% active; in the data active = activity above about 50%, passing the limit was not always enough
Mtb UGM inh – Mtb UDP-galactopyranose mutase inhibition; P9WIQ1; purified UGM, fluorescence polarization probe displacement; inhibition, % at 10 µM; 320,000 tested, 0.06% active; AID 504406; in the data active = inhibition above about 10%, passing the limit was not always enough
* hit, by the source's call; i = inactive; . = not tested or not shown; + = active, no number; ! = not confirmed by another sample.

SMILES	TcdB GH inh	BH1578 lux ind	PrP 5UTR inh	Y pestis TopoI	Mtb UGM inh
O=C(C[C@@H]1CC[C@H](NC(=O)c2ccc3c(c2)OCO3)[C@@H](CO)O1)NCc1ccc(Cl)cc1	0.1	.	.	.	.
O=C(N/N=C/c1ccc(O)cc1)c1cccc(N/N=C/c2ccc(O)cc2)c1	1.8	3.3	7.9	-18.9	1.4
O=C(NC(=S)Nc1ccc(N2CCOCC2)cc1)c1ccccc1	23.1*	0.4	-30.5	0.1	-0.1
COc1ccc(-c2ccc3c(c2)[C@H]2[C@H](CCN2C(=O)CN2CCOCC2)[C@H](CO)N3)cc1	-3.0	.	.	.	.
O=C(NNc1ccc(-c2csnn2)cc1)c1cc(Cl)cc(Cl)c1	17.8*	-0.6	.	-4.4	-1.4
C[C@H]1CN([C@@H](C)CO)C(=O)Cc2cc(NC(=O)NC3CCCCC3)ccc2O[C@H]1CN(C)C	0.0	.	.	.	.
CN(C)C(=O)c1ccc(-c2ccc([C@H]3[C@H]4CN(C(=O)C5CCCCC5)CC(=O)N4[C@H]3CO)cc2)cc1	-0.9	.	.	.	.
CCCCn1c(=O)[nH]c(=O)c2c1nc(-c1ccsc1)n2Cc1ccccc1	.	-1.1	-17.4	59.0*	-1.7
O=C(c1cccs1)c1coc2ccc(O)cc12	.	i	-101.2	-3.8	1.5
CCOC(=O)NC(=O)/C(C#N)=N\Nc1cccc(OC)c1	2.9	i	-13.8	3.9	-0.1
CC1(C)OC2C(O1)[C@@H](CO)O[C@H]2n1cnc2c(N)ncnc21 (stereo not given in full)	13.6*	-0.8	-2.1	3.7	1.2
C[C@@H]1CN([C@H](C)CO)C(=O)c2cc(C#CCN(C)C)cnc2O[C@H]1CN(C)C(=O)CCN1CCCCC1	0.0	.	.	.	.
Cc1ccc(NC(=O)/C(C#N)=C/c2ccc(C)s2)c(C)c1	.	i	-66.6	10.8	13.3*
CCc1cc(C(=O)c2ccc(C)cc2)c(NC(=O)CCl)s1	0.4	3.6	-27.7	31.4	60.5*
CC(C)Oc1nc(-c2ccc(Cl)cc2)nc2ccccc12	-1.3	-0.2	-15.1	7.9	2.2
CC(=O)Nc1ccc(S(=O)(=O)N2CCSC2c2ccc(Cl)cc2)cc1 (stereo not given)	.	i	-2.5	-12.9	2.0
N#CC1=C(N)C(C#N)(C#N)C(c2cccnc2)C2CC(c3ccccc3)CC=C12 (stereo not given)	.	25.0*	14.0	-2.1	3.1
O=c1[nH][nH]c(=O)c2c1[nH]c(=S)n2Cc1ccccc1	11.8*	i	-6.2	8.8	.
Cc1noc(C)c1NC(=O)N(C)C[C@@H]1Oc2ccc(NC(=O)C3CCCCC3)cc2C(=O)N([C@@H](C)CO)C[C@H]1C	12.5*!	i	-23.1	-6.1	-0.8
COC(=O)CSc1n[nH]c(=S)s1	0.6	i	-30.7	-8.1	1.6
COC(=O)c1ccc(Cn2cc(C(F)(F)F)cc([N+](=O)[O-])c2=O)cc1	0.0	+	-27.9	4.1	0.1
COc1cccc(NC(=O)N[C@@H]2CC[C@H](CC(=O)N3CCOCC3)O[C@@H]2CO)c1	-0.3	.	.	.	.
Cc1noc(C)c1NC(=O)N(C)C[C@H]1Oc2ccc(NS(=O)(=O)c3ccccc3)cc2C(=O)N([C@@H](C)CO)C[C@H]1C	0.1	.	.	.	.
O=C(Nc1ccn(CCCN(CCCn2ccc(NC(=O)OCc3ccccc3)nc2=O)CCc2cc3ccccc3[nH]2)c(=O)n1)OCc1ccccc1	1.2	-0.2	-19.8	77.0*	.
COc1cc(/C=N/NC(=O)Cn2nnc3ccccc32)ccc1O	12.3*	-0.3	5.2	-6.0	-2.0
SMILES	TcdB GH inh	BH1578 lux ind	PrP 5UTR inh	Y pestis TopoI	Mtb UGM inh
Cc1ccc(S(=O)(=O)N2C[C@H](O)COC[C@H]3O[C@@H](CC(=O)N[C@@H]4CCN(Cc5ccccc5)C4)CC[C@@H]32)cc1	0.0	.	.	.	.
COc1cc(/C=N/NC(=O)C2(O)c3ccccc3-c3ccccc32)ccc1O	10.1*	-0.1	1.7	-4.9	2.0
C[C@@H]1CN([C@@H](C)CO)C(=O)c2cc(-c3ccc(C#N)cc3)cnc2O[C@H]1CN(C)CC1CCCCC1	1.5	.	.	.	.
Cn1c(-c2ccc(F)c(F)c2)cc2onc(-c3ccccc3)c2c1=O	10.1*	-0.8	-59.5	-1.2	0.5
COc1ccccc1-c1cn[nH]c1-c1ccc(OCc2ccc(F)cc2)cc1O	0.2	-0.3	-7.5	6.0	0.4
CC(C)=CCNc1ncnc2c1c(C#N)cn2C1OC(CO)C(O)C1O (stereo not given)	1.5	-1.0	-1.4	-6.0	.
COc1ccc(NS(=O)CCCc2ccccc2)cc1 (stereo not given)	10.7*	.	.	.	.
O=C(C[C@H]1CC[C@@H]2[C@H](COC[C@@H](O)CN2C(=O)Nc2ccc(Cl)c(Cl)c2)O1)NCc1ccncc1	18.1*	.	.	.	.
CC(C)OC(=O)c1nnn(-c2nonc2N)c1CN1CCc2ccccc2C1	.	5.0	-32.0	-8.5	.
CC(=O)Nc1ccc2c(c1)C(=O)N(C)[C@@H]1CC[C@@H](CC(=O)NCc3ccccc3Cl)O[C@@H]1CO2	-1.0	.	.	.	.
CCCCCOc1ccc(C2C(C(=O)c3ccc(C)o3)=C(O)C(=O)N2c2cc(C)on2)cc1 (stereo not given)	1.3	-0.5	-30.9	87.9*	1.0
Cn1c(=O)c2[nH]c(=S)n(Cc3ccccc3)c2n(C)c1=O	49.6*	.	-3.9	2.1	.
Cc1ccc(NS(=O)(=O)c2ccc(-c3cnc(C4CC4)o3)cc2)cc1	-0.4	-0.4	-33.3	9.2	5.4
CCOC(=O)C(C)Oc1cccc2c(=O)n(CC(=O)NCCc3ccccc3)ccc12 (stereo not given)	-0.7	-0.2	-70.5	13.2	5.2
OCC[C@H]1C[C@H](O)[C@@H](O)[C@@]2(Cc3ccccc3CO2)O1	14.3*	0.5	-10.1	15.1	0.9
COCCCn1c(-c2ccc(OC)cc2)cc(C(=O)NC2CCCCCCC2)c1C	-0.4	-0.1	-14.1	56.1*	-2.5
CSc1nc(-c2ccc(Cl)cc2Cl)[nH]c(=O)c1C#N	12.6*	-0.4	-14.9	-0.7	1.7
Fc1ccccc1Nc1n[nH]c(=S)s1	10.0*	i	-15.9	3.7	1.7
CCC(=O)N(C)C[C@@H]1Oc2cc(C#CCC(C)C)ccc2S(=O)(=O)N([C@H](C)CO)C[C@@H]1C	2.5	.	.	.	.
COc1cc(/C=N/NC(=O)c2cccc([N+](=O)[O-])c2)ccc1O	12.0*	i	23.2	-0.8	-2.6
CC(OC(=O)C1=COCCO1)C(=O)c1ccc(Br)cc1 (stereo not given)	13.8*	i	-11.9	-3.2	-1.5
CC(C)NC(=O)Nc1cccc2c1O[C@@H](CN(C)S(=O)(=O)c1ccccc1)[C@H](C)CN([C@H](C)CO)C2=O	0.9	.	.	.	.
CC(=O)c1ccc(NC(=O)CNc2cc(S(=O)(=O)N3CCOCC3)ccc2N2CCCC2)cc1	1.2	i	-92.5	4.6	.
COc1ccc(OC)c2[nH]c(C(=O)N3CCC(C(=O)O)CC3)cc12	0.4	-8.3	2.5	-0.5	0.4
CCCCN(C)c1c(C)nc2ccc(C(=O)NCc3cccs3)cn12	17.8*	-0.3	.	19.8	.
CSc1nc(Cl)cc(Nc2ccc(O)cc2)n1	14.9*	-0.6	-30.7	-12.9	-1.3
COc1cc(/C=N/Nc2nc3ccccc3[nH]2)ccc1O	20.1*	0.2	-15.9	-17.4	-3.6

High-throughput results (PubChem BioAssay)
